From PubChem BioAssay (NCI) come the findings set out here.

About 83,000 compounds went through this panel and 20% of them were active in at least one assay; those are over-represented in the sample as a whole.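 Treatment: one concentration, 48 hours, 96-well format. Scoring: percent growth, with anything below 10 considered active.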 Unmarked numbers belong to inactive results. Calls of active or inactive are those of the source.

This test deals with CCRF-CEM leukemia. Kind of test: NCI-60 one-dose screen, 48 h (100 = growth as untreated, 0 = no growth, -100 = all killed). The note with it: 10 µM unless noted.
For `N#C/C(C(=O)c1ccccc1)=C1/C(=O)Nc2ccc(F)cc21`, the growth is 116%.

For `C=C(C)[C@@H]1CC[C@]2(C(=O)NCCCN)CC[C@]3(C)[C@H](CC[C@@H]4[C@@]5(C)CC[C@H](O)C(C)(C)[C@@H]5CC[C@]43C)[C@@H]12`, the growth was 1.39% [100 µM] (active).

Regarding `O=C1/C(=C\c2cn(CC(O)CN3CCCCC3)c3ccccc23)c2ccccc2N1c1c(Cl)cccc1Cl` (stereo not drawn), the growth is -4.36% (active).

Turning to `COc1ccc(OC)c([N+](=O)[O-])c1C(=O)CNC(C)=O`, the growth is 110%.

`Nc1cccc2c1C(=O)c1cccc(NC(=O)c3ccccc3)c1C2=O`: the growth is 12.6%.

As for `CCNc1cc2c(cc1Br)-c1ccccc1C2=O`, the growth is 97.2%.

For the compound `CCOc1cccc2c(NC(C)CCCN(CC)CC)c(C)cnc12` (stereo not drawn), the growth was 108%.

Regarding `COc1cc(/C=C/C(=O)/C=C/c2ccc(-n3ccnc3C)cc2)ccc1O`, the growth is 35.5%.

Regarding `COc1cc(-c2nc(SCCC(C)C)nc(Nc3ccccc3)c2C#N)cc(OC)c1OC`, the growth is 88.6%.

Regarding `CN(C)C(=S)Sc1ccc([N+](=O)[O-])cc1[N+](=O)[O-]`, the growth is 4.55% (active).

Regarding `Nc1ccc(Cl)c([N+](=O)[O-])c1`, the growth was 94%.

Consider `CCCCCCCCCCCCNC(=S)N/N=C/c1ccccc1O`, for which the growth was 46.1%.

As to `CC1(C)CC[C@]2(C(=O)OC(=O)[C@]34CCC(C)(C)C[C@@H]3C3=CC[C@@H]5[C@@]6(C)CCC(=O)C(C)(C)[C@@H]6CC[C@@]5(C)[C@]3(C)CC4)CC[C@]3(C)C(=CC[C@@H]4[C@@]5(C)CCC(=O)C(C)(C)[C@@H]5CC[C@]43C)[C@H]2C1`, the growth was 44.4% [100 µM].

As for `COc1cccc(-c2[nH]c(=S)ncc2C(=O)c2ccccc2)c1`, the growth is 93.7%.

As for `O=C(N=c1n(-c2ccccc2)nc2n1CCN2C1=NCCN1C(=O)c1ccc(Cl)cc1)c1ccc(Cl)cc1`, the growth was 51.4%.

As for `COc1cc2c(=O)[nH]c3cc([N+](=O)[O-])ccc3c2cc1[N+](=O)[O-]`, the growth is 46.5%.

Turning to `NC(=O)CC1C=CCC1` (stereo not drawn), the growth was 82.4%.

Turning to `O=C(Nc1cccc2ccccc12)c1cc2ccccc2cc1O`, the growth was 17.1%.

For `Cc1ccc(N)c(O)c1`, the growth was 77.9%.

On to `CCOC(=O)CCC[P+](c1ccccc1)(c1ccccc1)c1ccccc1`, for which the growth is 72.6%.

With `CCN(CC)c1cc(N)c(Cc2c(N)cc(N(CC)CC)cc2Cl)c(Cl)c1`, the growth was 51.5%.

With `CSc1nc(N)c(N=Nc2ccc(S(=O)(=O)Nc3nnc(C)s3)cc2)c(=O)[nH]1`, the growth is 128%.

With `CC1(C)C(=O)/C(=C\c2cccnc2)C[C@]2(C)[C@H]3CC[C@@H]4[C@H]5[C@H](C(=O)/C=C/c6cccnc6)CC[C@]5(C(=O)O)CC[C@@]4(C)[C@]3(C)CC[C@@H]12`, the growth is -6.59% [100 µM] (active).

Take `N#CCCc1c[nH]c2ccccc12`: the growth was 81.6%.

For the compound `C[C@@H]1C[C@H]2C(=O)O[C@@H](C)[C@H](NC(=O)[C@H](Cc3cc(F)cc(F)c3)NC(=O)Nc3ccc(C4CC4)cc3F)C(=O)N3CCC[C@H]3C(=O)N3CCCC[C@H]3C(=O)N[C@@H](C)C(=O)N2C1`, the growth was 39.9%.

Regarding `CCN(CC)CCCC(C)Nc1c2ccc(C)cc2nc2ccc(OC)cc12` (stereo not drawn), the growth was 30.9%.

For the compound `C#CCNC(=O)CC[C@]1(C)[C@H]2CC[C@@H]3[C@@H]([C@@](C)(O)CCC=C(C)C)CC[C@@]3(C)[C@]2(C)CC[C@H]1C(=C)C`, the growth was -34.4% [100 µM] (active).

Consider `CC1(C)CC[C@]2(C(=O)O)CC[C@]3(C)C(=CC[C@@H]4[C@@]5(C)C/C(=C/c6ccco6)C(=O)C(C)(C)[C@@H]5CC[C@]43C)[C@@H]2C1`, for which the growth was 4.17% [100 µM] (active).

With `C=C(C)[C@@H]1CC[C@]2(C(=O)O)CC[C@]3(C)[C@H](CC[C@@H]4[C@@]5(C)C/C(=C/c6ccco6)C(=O)C(C)(C)[C@@H]5CC[C@]43C)[C@@H]12`, the growth was 3.44% [100 µM] (active).

As for `C[n+]1cccc(NC(=O)c2ccc3ccc4ccc(C(=O)Nc5ccc[n+](C)c5)nc4c3n2)c1`, the growth is 71.1%.

For `Cc1ccc(S(=O)(=O)N/N=C2\CC3CCC2(C)C3(C)C)cc1` (stereo not drawn), the growth was 112%.

Turning to `CCOC(=O)c1nn(C2CCCCO2)c2ccc(NC(=O)Cn3nnc4ccccc43)cc12` (stereo not drawn), the growth is 117%.

For `Cn1cc(-c2nnc(-c3cn(C)c4ncc(Br)cc34)o2)c2ccccc21`, the growth was 102%.

Turning to `O=C(Nc1ccc(Oc2ccc(F)cc2)c(Cl)c1)c1cccnn1`, the growth was 75.1%.

For `Cc1ccc2c(n1)C(=O)C(Cl)=C(Nc1ccc(N3CCN(C)CC3)cc1)C2=O`, the growth was -6.24% (active).

As to `c1cc2ccc1CNCCN1CCNCc3ccc(cc3)Oc3ccc(cc3)CNCCN(CCNCc3ccc(cc3)O2)CCNCc2ccc(cc2)Oc2ccc(cc2)CNCC1`, the growth was -17.4% (active).

For `Cc1ccc(-c2cn(C/C=C3\C=CN(S(=O)(=O)c4ccccc4)CC3)nn2)cc1`, the growth is 3.1% (active).

Turning to `CCCCCCCCN(CCCCCCCC)CC(O)c1ccc(Cl)c(C)c1Cl` (stereo not drawn), the growth was 78%.
